Measurements reported in the supplement of paper PMC6555819.

What was measured:
Experiment in all cases: PBM binding z-score (relative to random genomic background probes); higher = stronger binding; sequences stand for … in GC…GCGATTGACAGCGTAGAATGAAGG
[1] = system: FXR:RXRa (NR concentration 270 nM, RXRa partner concentration 90 nM)
Procedure, shortened: (§1)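 Probes were double-stranded and carried 34-nt variable regions with direct-repeat seeds, single-nucleotide variants, half-site ablations and random human genomic background sequences, printed on custom Agilent 4×180K protein-binding microarrays. Arrays were incubated 1 h with ligand-free nuclear receptor dimers in PBS pH 7.4, 2% milk, 0.02% Triton X-100, 1 mM DTT, 0.2 mg/mL BSA and 0.4 mg/ml salmon testes DNA. Antibodies against each partner (one per run) detected binding, and scanned fluorescence was regression-normalized. Binding z-scores use the random background probes as reference.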

[2] = system: LXRa:RXRa (NR concentration 270 nM, RXRa partner concentration 90 nM)
Procedure, shortened: as §1

[3] = system: LXRa homodimer (NR concentration 270 nM)
Procedure, shortened: as §1

[4] = system: LXRb:RXRa (NR concentration 270 nM, RXRa partner concentration 90 nM)
Procedure, shortened: as §1

[5] = system: LXRb homodimer (NR concentration 270 nM)
Procedure, shortened: as §1

[6] = system: PPARa:RXRa (NR concentration 270 nM, RXRa partner concentration 90 nM)
Procedure, shortened: as §1

[7] = system: PPARg:RXRa (NR concentration 180 nM, RXRa partner concentration 90 nM)
Procedure, shortened: as §1

[8] = system: PPARg:RXRa 270nM:90nM, anti-RXR (NR concentration 270 nM, RXRa partner concentration 90 nM)
Procedure, shortened: as §1

[9] = system: PPARg:RXRa 30nM:10nM, anti-RXR (NR concentration 30 nM, RXRa partner concentration 10 nM)
Procedure, shortened: as §1

[10] = system: PPARg:RXRa 90nM:30nM, anti-RXR (NR concentration 90 nM, RXRa partner concentration 30 nM)
Procedure, shortened: as §1

[11] = system: PPARg:RXRa DBDmut IVT, anti-RXR (DBD mutation: RXRa K156A/R161A, NR concentration 270 nM, RXRa partner concentration 90 nM)
Procedure, shortened: as §1

[12] = system: PPARg:RXRa IVT, anti-PPARg (NR concentration 270 nM, RXRa partner concentration 90 nM)
Procedure, shortened: as §1

[13] = system: PPARg DBDmut:RXRa IVT, anti-PPARg (DBD mutation: PPARg1 K132A/R137A, NR concentration 270 nM, RXRa partner concentration 90 nM)
Procedure, shortened: as §1

[14] = system: PPARg DBDmut IVT, anti-PPARg (DBD mutation: PPARg1 K132A/R137A, NR concentration 270 nM)
Procedure, shortened: as §1

[15] = system: PPARg homodimer (NR concentration 180 nM)
Procedure, shortened: as §1

[16] = system: PXR:RXRa (NR concentration 270 nM, RXRa partner concentration 90 nM)
Procedure, shortened: as §1

[17] = system: PXR homodimer (NR concentration 270 nM)
Procedure, shortened: as §1

[18] = system: RARa:RXR (NR concentration 270 nM, RXRa partner concentration 90 nM)
Procedure, shortened: as §1

[19] = system: RARa homodimer (NR concentration 270 nM)
Procedure, shortened: as §1

[20] = system: RARb:RXRa (NR concentration 270 nM, RXRa partner concentration 90 nM)
Procedure, shortened: as §1

| Sequence | PBM binding z-score [1] | PBM binding z-score [2] | PBM binding z-score [3] | PBM binding z-score [4] | PBM binding z-score [5] | PBM binding z-score [6] | PBM binding z-score [7] | PBM binding z-score [8] | PBM binding z-score [9] | PBM binding z-score [10] | PBM binding z-score [11] | PBM binding z-score [12] | PBM binding z-score [13] | PBM binding z-score [14] | PBM binding z-score [15] | PBM binding z-score [16] | PBM binding z-score [17] | PBM binding z-score [18] | PBM binding z-score [19] | PBM binding z-score [20] |
| --- | --- | --- | --- | --- | --- | --- | --- | --- | --- | --- | --- | --- | --- | --- | --- | --- | --- | --- | --- | --- |
| CTCGAAAGGTCGTGCTCCGGTGAGTATACCAAAC | 5.22 | 3.95 | 0.167 | 3.33 | 0.24 | 4.95 | 2.82 | 4.07 | 0.826 | 2.65 | 0.784 | 1.77 | 0.64 | 0.56 | 2.34 | 3.57 | 0.18 | 4.87 | -0.416 | 4.04 |
| ATCTCTAGGTAATGATAGTTCAGTGAATGCAAAT | 0.391 | 3.56 | 0.99 | 0.864 | 0.755 | 0.625 | 0.774 | 0.986 | 0.371 | 0.513 | 2.25 | 2.17 | 1.1 | 1.74 | 1.21 | 1.12 | 0.747 | 0.583 | 0.965 | 0.694 |
| GCTTGTAGATCCAGGTTAAGAAAGACTAAGCTAA | -0.143 | -0.0321 | -0.394 | -0.191 | -0.462 | 0.491 | -0.204 | 0.0602 | -0.441 | -0.11 | 1.08 | 0.859 | 0.236 | -0.304 | 0.202 | -0.27 | -0.237 | 0.118 | 0.241 | 0.0746 |
| TCTTGTAAATCAGCAGGTTAAGAAAGCTGGCCAA | 0.256 | 0.519 | -0.233 | 0.511 | -0.113 | 0.935 | -0.661 | 1.45 | 3.06 | 2.45 | 1.8 | -0.234 | -0.435 | -0.222 | 0.0187 | 0.477 | -0.284 | 0.789 | 0.26 | 0.224 |
| CCAGACAGGTGGGAAGGTAACTCAGCCTCGATTA | -0.208 | -0.246 | 0.289 | 0.0174 | -0.794 | 0.0187 | 0.131 | -0.544 | -0.249 | -0.529 | -0.289 | -0.383 | -0.344 | -0.717 | 0.689 | -0.359 | 0.0826 | -0.164 | 0.496 | -0.0117 |
| CCTAGCAGGTCAGGGTCACTCAAGCATTTCGCTT | 4.58 | 3.54 | 0.113 | 3.41 | -0.723 | 4.61 | 3.59 | 4.22 | 1.09 | 3.27 | 3.35 | 4 | -0.304 | -1.12 | 2.56 | 3.91 | 0.115 | 4.5 | 0.487 | 4.2 |
| CAAACTAGGTCCCGAAAGGTCAAAGTCGAATGAC | 5.02 | 5.71 | 5.76 | 5.44 | 1.82 | 5.54 | 4.62 | 5.24 | 2.11 | 4.36 | 4.2 | 4.78 | 0.419 | 0.865 | 3.35 | 5.58 | 1.52 | 6.01 | 1.91 | 4.74 |
